# Screening data (PubChem BioAssay)
# HP1b binding inh = inhibitors of HP1-beta chromodomain binding to methylated histone tails. P83916. AlphaScreen HP1-beta / biotin-H3K9me3 peptide binding. Potency, µM (highest dose often 114 µM), for inactives: at the highest dose activity change, negative = inhibition, actives largely listed as inhibitors. 0.56% of 390,000 active; note: nearly all actives have a fitted effect of over 70% in size
# Target sequence (P83916 whole entry, looked up): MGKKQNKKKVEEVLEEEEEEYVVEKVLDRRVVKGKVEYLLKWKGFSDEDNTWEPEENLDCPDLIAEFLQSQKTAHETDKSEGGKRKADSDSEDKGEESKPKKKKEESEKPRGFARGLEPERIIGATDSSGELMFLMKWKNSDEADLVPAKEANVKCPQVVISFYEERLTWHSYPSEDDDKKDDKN
#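 HP1-beta protein (50 nM final) preincubated 30 min at room temperature with biotinylated H3(1-18)K9me3 peptide (50 nM) in PBS pH 7.4, 0.01% Tween-20, then compound added for 30 min. AlphaScreen streptavidin donor/nickel chelate acceptor beads (10 ug/mL final), 30 min dark, luminescence read.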
# BAZ2B block = inhibitors of human BAZ2B bromodomain; Potency, µM (titrated, usually from 114 µM), for inactives: at the top dose activity change, negative = inhibition, usual class: inhibitors; 4.4% of 360,000 active; AlphaScreen BAZ2B-H3K14Ac peptide displacement; Q9UIF8; note: % is set by controls: 0 for no effect and ±100 for the full control effect; nearly all actives have a fitted effect of over 60% in size
#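 AlphaScreen displacement of biotin-H3(5-23)K14Ac peptide (50 nM final) from BAZ2B (50 nM final) in PBS pH 7.4, 0.01% Tween-20; complex preformed 30 min RT, then compounds (top 110 uM) 30 min RT, beads 20 min dark.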
# PLK1 PBD block = inhibitors of human PLK1 polo-box domain binding; Potency, µM, for inactives: max response, negative = inhibition, usual class: inhibitors; P53350; 2.8% of 360,000 active; Plk1 PBD binding of FITC phosphopeptide, fluorescence polarization; note: series mostly up to about 57 µM; % is set by controls: 0 for no effect and ±100 for the full control effect; nearly all actives have a fitted effect of over 65% in size
# JMJD2A Tudor = inhibitors of human JMJD2A Tudor domain | AlphaScreen JMJD2A-Tudor / H3K4me3 peptide binding | Potency, µM (titrated, usually from 114 µM), without a hit: top-dose activity change, negative = inhibition, most hits filed as inhibitors | 4.4% of 390,000 active | AID 504339; note: % is set by controls: 0 for no effect and ±100 for the full control effect; nearly all actives have a fitted effect of over 50% in size
# VDR inh = blocks the human vitamin D receptor; P11473; VDR-SRC2-3 peptide fluorescence polarization, 2 h; Potency, µM, without a hit: max response, negative = inhibition, actives largely listed as inhibitors; 0.93% of 400,000 active; note: % is set by controls: 0 for no effect and ±100 for the full control effect
# Target sequence (P11473 whole entry, looked up): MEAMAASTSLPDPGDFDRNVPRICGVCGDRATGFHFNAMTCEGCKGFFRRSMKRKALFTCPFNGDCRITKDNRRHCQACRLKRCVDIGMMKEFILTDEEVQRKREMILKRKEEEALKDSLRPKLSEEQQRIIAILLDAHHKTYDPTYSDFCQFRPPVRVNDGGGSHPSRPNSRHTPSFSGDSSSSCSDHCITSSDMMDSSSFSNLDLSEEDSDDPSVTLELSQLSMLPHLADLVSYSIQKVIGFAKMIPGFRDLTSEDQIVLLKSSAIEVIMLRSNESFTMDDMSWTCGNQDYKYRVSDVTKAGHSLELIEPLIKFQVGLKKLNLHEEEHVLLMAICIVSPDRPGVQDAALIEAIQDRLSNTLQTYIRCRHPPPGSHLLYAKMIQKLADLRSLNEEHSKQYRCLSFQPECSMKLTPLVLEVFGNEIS
#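 Measured by FP: displacement of SRC2-3 coactivator peptide from VDR by library compounds, following a two-hour ambient incubation.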
# G9a inh = blocks human histone lysine methyltransferase G9a. 8.8% of 350,000 active. G9a H3K9 monomethylation, AlphaScreen, 2 h. Potency, µM (series often up to 102 µM), without a hit: at the top dose activity, negative = inhibition, hits mostly inhibitors. Q96KQ7; note: % is set by controls: 0 for no effect and ±100 for the full control effect; nearly all actives have a fitted effect of over 75% in size
#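 AlphaScreen detection with an anti-monomethyl H3K9 antibody quantified product after a 2 h room-temperature reaction containing 500 nM biotinylated H3K9 peptide, 20 µM SAM and 20 nM enzyme, which had been preincubated 15 min with compound.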
# * hit, by the source's call; ? = inconclusive; / = no result given; [ ] = remark or other dose. An excerpt weighted towards active compounds, which were near 11% of everything screened. Calls come from the whole dose curve; as a rule, active = well fitted curve in the direction sought with a large enough effect; inconclusive = small, poorly fitted or top-dose-only effect, or another doubt; inactive = no such curve, though single readings can be large; an effect the other way counts as inactive or inconclusive. Potency is the fitted concentration of half-maximal effect.
SMILES,HP1b binding inh,BAZ2B block,PLK1 PBD block,JMJD2A Tudor,VDR inh,G9a inh
O=C(CN1C(=O)NC2(CCCc3ccccc32)C1=O)c1ccc(F)c(F)c1 (stereo not drawn),26.0%,/,4.7%,-10.3%,8.0%,/
Cc1ccc(-c2cc(C(F)(F)F)n3ncc(-c4ccc(Cl)cc4)c3n2)cc1,17.8%,-6.7%,/,-9.0%,-4.5%,-22.5%[59 µM]
O=C1CC(c2ccco2)CC(O)=C1C=Nc1cc(Cl)ccc1O (stereo not drawn),?,44.7µM*,-24.1%,79.4µM*,-14.8%,?
CCN(CC(=O)Nc1ccc(NC(C)=O)cc1)C(=O)/C=C/c1cn(-c2ccccc2)nc1-c1cccs1,16.7%,-8.9%,1.5%,-29.1%,-10.1%,31.6µM*
COc1ccc(N2CCN(C(=O)CCc3nnc4ccc(N5CCC(C)CC5)nn34)CC2)cc1,7.7%[57 µM],-27.7%,0.4%,-17.1%,-0.7%,-16.0%
O=C(O)c1cccc(Cn2c(Cl)c(/C=N/NC(=O)c3ccccc3)sc2=O)c1,40.8%,-28.6%,-5.9%,-2.1%,-6.9%,31.4%[0.501 µM]
CCC(=O)NC(c1cccs1)c1cc(Cl)c2ccccc2c1O (stereo not drawn),26.2%,?,/,-24.5%,-8.0%,1.7%[0.501 µM]
N#C/C(=N/Nc1ccc([N+](=O)[O-])cc1)C(=N)N1CCCCC1,?,35.5µM*,-4.8%,56.2µM*,-3.6%,?
COc1cc(N=Nc2ccccc2C(=O)O)ccc1O,13.5%,-33.7%,-1.4%,-7.2%,-6.6%,50.1µM*
Cc1cccc(NC(=S)NNC(=O)c2ccccc2Br)c1,4.9%,12.2%,-18.4%,-14.9%,-12.8%,5.01µM*
O=C(O)/C(=C/c1ccco1)c1ccccc1,/,-10.8%,/,/,/,?
COc1ccc(Br)cc1/C=C(\C(=O)O)c1ccc(S(=O)(=O)N2CCCC2)s1,-10.4%,/,?,89.1µM*,-19.5%,/
COC(=O)c1cc2oc3ccccc3c2n1CC(=O)Nc1cccc(SC)c1,6.7%,-0.3%,/,-16.4%,2.2%,-0.2%[59 µM]
Cc1ccc(S(=O)(=O)n2cccc2C)cc1,2.4%,/,-8.2%,-6.8%,-6.8%,/
O=C1Cc2ccccc2C(=O)N1c1cccc(Cl)c1,27.2%,-28.3%,?,-24.7%,0.6%,39.8µM*
CC(NC(=O)CNC(=O)C1O[C@@H]2OC(C)(C)O[C@@H]2[C@H]2OC(C)(C)O[C@@H]12)C(=O)O (stereo partly drawn),33.0%,-12.0%,1.2%,-1.7%,-13.1%,-3.3%
NC(=O)CSc1nnc2ccc(-c3ccc(Cl)cc3)nn12,27.7%,89.1µM*,-10.3%,-11.2%,11.4%,50.1µM*
Cc1ccc(Nc2nc(CSc3nnc(-c4ccccc4C)n3C)cs2)cc1,-26.4%,?,-12.7%,79.4µM*,3.1%,31.6µM*
O=C(Cn1nc(Cl)nc1Cl)c1ccccc1,23.7%,-5.1%,16.8µM*,?,-7.4%,13.0%
COc1cc2oc(=O)c(CC(=O)NCc3ccc(OC)c(OC)c3)c(C)c2cc1Cl,34.3%,-1.0%,/,-2.1%,5.7%,7.4%[59 µM]
CCNc1ncc2ncc(=O)n(Cc3ccc(F)cc3)c2n1,/,/,/,/,?,14.6%[0.501 µM]
COc1ccc(CCNC(=O)Cn2nc(C)c3c(C)n(-c4ccc(C)cc4)nc3c2=O)c(OC)c1,10.8%,50.1µM*,/,?,5.4%,?
CCN1CCN(c2ncc3c(n2)CCN(Cc2ccc(Br)s2)C3)CC1,38.4%,-29.7%,/,-21.9%,18.2%,2.7%[12.7 µM]
Nc1nc(Nc2ccccc2)nc2ccccc12,29.2%,-31.7%,-8.5%,-5.5%[57.1 µM],-2.1%,?
O=C(CN1C(=O)COc2ccc(S(=O)(=O)N3CCOCC3)cc21)N1CCN(c2ccc(Cl)cc2)CC1,6.5%,-21.4%,/,-27.2%,-4.0%,-0.3%[59 µM]
SMILES,HP1b binding inh,BAZ2B block,PLK1 PBD block,JMJD2A Tudor,VDR inh,G9a inh
Cc1c(C)n(CC(O)CN2CCCCCC2)c2ccccc12 (stereo not drawn),-8.5%,?,-5.7%,?,0.3%,35.5µM*
Cc1nn(C(C)C(=O)Nc2ccccc2Cl)c(=O)c2nn(-c3ccccc3)c(C)c12 (stereo not drawn),43.6%,-11.0%,-7.0%,-20.6%,-7.4%,/
O=Cc1ccc2ccc3cccnc3c2n1,48.2%,?,-5.0%,63.1µM*,11.1%,?
Cc1ccc(-c2nc3cnccn3c2Nc2ccccc2)o1,?,-33.2%,-22.9%,?,?,7.94µM*
Cc1ccc(Nc2nnc(SCC(=O)Nc3cccc(S(=O)(=O)NC4=NCCCCC4)c3)s2)c(C)c1,5.1%,-25.0%,-5.9%,-25.5%,-7.9%,39.8µM*
CC1(C)Cc2c(C#N)c(N)sc(=S)c2CO1,-1.3%,?,-11.1%,?,-8.6%,7.94µM*
CC(C)CC(C(=O)OCC(=O)c1c(N)n(C)c(=O)n(C)c1=O)N1C(=O)c2ccccc2C1=O (stereo not drawn),18.0%,-28.7%,-2.3%,-30.8%,-22.4%,11.2µM*
Cc1ccc(S(=O)(=O)Oc2ccccc2)cc1,98.5%,/,-2.9%,70.6%,1.6%,/
c1ccc(C2=Nc3ccccc3NC(c3ccccc3)C2)cc1 (stereo not drawn),21.2%,10.4%,-9.6%,0.0%,0.8%,35.5µM*
Cc1cc(S(=O)(=O)NCC(C)C)ccc1OCC(=O)NCc1ccccn1,16.6%,?,-3.5%,22.4µM*,12.4%,?
CCCc1[nH]nc2c1C(c1ccc(O)c(OC)c1)C(C#N)=C(N)O2 (stereo not drawn),2.5%,-36.1%,-2.3%,-15.7%,-5.6%,50.1µM*
CC(/C=C1\SC(=S)N(CCC(=O)Nc2cccc(C(=O)O)c2)C1=O)=C\c1ccccc1,70.8µM*,56.2µM*,23.8µM*,?,?,44.7µM*
Cc1c(Cl)cccc1NC(=O)COC(=O)Cn1cnc2c1c(=O)n(C)c(=O)n2C,37.6%,25.4%,-1.7%,-1.0%,2.7%,-13.0%[2.33 µM]
COCC(=O)Nc1ccc(N2CCOCC2)c(S(=O)(=O)Nc2ccccc2OC)c1,?,/,10.6µM*,-32.9%,?,/
CCN(C[C@H]1N[C@@](C)(C(=O)OC)[C@H]2C(=O)N(C)C(=O)[C@@H]12)C(=O)c1ccc(C(C)(C)C)cc1,15.6%,/,5.9%,-29.7%,3.5%,/
O=C(COc1ccc(S(=O)(=O)N2CCOCC2)cc1Cl)NCC1CCCO1 (stereo not drawn),46.1%,0.5%,-20.0%,-1.8%,12.5%,19.9%
COC(=O)c1c(Cl)c2n3ccccc3c(C)c(-c3ccccc3)c-2c1C(=O)OC,?,?,23.8µM*,?,-19.7%,8.91µM*
